# Bioassay records (PubChem)
# PriA SSB inh – K. pneumoniae PriA-SSBct interaction inhibition; AlphaScreen SSBct-PriA binding, biotinylated peptide; inhibition, % at 33 µM; 0.6% of 430,000 active; in the data active = inhibition mostly above about 37%, no sharp cut-off; inactive = mostly below about 20%;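 also: plate controls were negative control peptide for no effect and reference peptide for full effect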
# PrPC surface inh – reduces human prion protein on the cell surface; P04156; cell surface PrPC, TR-FRET read-out; inhibition, % at 13.8 µM; 0.43% of 370,000 active; AID 720596; in the data active = inhibition above about 24%; also: 0% = median of the test wells and 100% = reference compound wells
# PrP 5UTR inh – inhibition of PrP 5' UTR reporter expression; 0.35% of 340,000 active; cell-based PrP 5' UTR mRNA reporter, plate reader; AID 488862; inhibition, % (test concentration not listed); in the data active = inhibition above about 52%; also: 0 = median of the neutral control wells
# SARS 3CLpro inh – SARS-CoV 3CLpro protease inhibition; P0C6X7; recombinant SARS-CoV 3CLpro, quenched FRET peptide cleavage; inhibition, % at 6 µM; 0.14% of 290,000 active; in the data active = inhibition above about 12%
# PfHsp40 yeast – restores yeast growth despite PfHsp40 toxicity | growth rescue, % at 12.5 µM | 0.68% of 340,000 active | S. cerevisiae expressing PfHsp40, growth rescue, ATP luminescence; in the data active = growth rescue above about 28%, passing the limit was not always enough;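 also: yeast W303a lacking pdr1 and pdr3 grown in galactose medium; growth measured after three days at 30 °C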
# BH1578 lux ind – induces V. cholerae light production without autoinducers | AID 588436 | V. cholerae BH1578 lux reporter, luminescence, 6 h | activation, % at 18.7 µM | 0.16% of 350,000 active; in the data active = activation mostly above about 9.7%, no sharp cut-off
# An asterisk follows results filed as active; i = inactive; x = no result given; + = active, no number. Hits are enriched below; roughly 1.6% of the tested compounds scored in any of these assays.
SMILES,PriA SSB inh,PrPC surface inh,PrP 5UTR inh,SARS 3CLpro inh,PfHsp40 yeast,BH1578 lux ind
C/C(=N\NC(=O)c1cc(-c2cccnc2)nc2ccccc12)c1ccc(O)cc1O,x,10.3,31.7,0.7,77.7*,i
Nc1ccc(N(c2ccccc2)c2ccc(N)cc2)cc1,41.7*,-6.7,-20.2,-3.1,-0.8,-0.3
CCOc1cc(-c2cccc(OC)c2)nc2ccc(C(=O)N3CCN(c4cccc(C)c4)[C@@H](C)C3)cc12,13.0,x,x,x,x,x
COCCN1CCCc2ccc(N)cc21,79.0*,x,x,x,x,x
CC(=O)NCCc1c(C)n(Cc2ccccc2)c2ccccc12,11.0,9.7,-20.4,5.8,63.8*,-0.8
O=C(O)CCCn1nc(-c2ccccc2)c2ccccc21,-14.6,-0.4,-18.3,0.1,0.3,-0.2
COCCNC(=S)N/N=C(\C)CCc1ccc2c(c1)OCO2,x,-1.3,-13.2,0.8,34.8*,0.7
COc1ccc2cnn(-c3ccccc3)c(=O)c2c1OC,-4.4,-2.2,-22.4,-3.9,65.5*,i
CC(=O)c1ccc(NN=C(C(N)=O)C2=NC(C)(C)Cc3ccccc32)cc1,49.9*,x,x,x,x,x
c1ccc(Cn2ccc(-c3cnc(-c4ccccc4)s3)n2)cc1,-8.9,-10.1,-52.4,1.6,69.4*,i
CCOC(=O)c1cccc(NC(=O)Nc2ccc(OCC)cc2)c1,2.5,10.3,-8.0,-0.5,-1.0,-0.3
C#CCOCCOCCOCCNc1nc(N2CCN(C(=O)C(Cc3cc4ccccc4[nH]3)n3cc(C(N)C(C)CC)nn3)CC2)nc(N2CCN(C(=O)C(Cc3cc4ccccc4[nH]3)n3cc(C(N)C(C)CC)nn3)CC2)n1 (configuration not stated),43.3*,x,-15.6,5.3,0.5,-3.6
O=C(NN=CC1C(=O)NC(=S)N(c2ccccc2)C1=O)c1cc(Br)c(O)c(Br)c1 (configuration not stated),61.8*,x,x,x,x,x
CCCOc1ccccc1OCC(=O)N1CCN(S(=O)(=O)c2ccc(Cl)cc2)CC1,-3.7,-7.0,-16.9,x,4.2,-2.1
Cc1nnc(C2CCCN(C(=O)COc3ccccc3)C2)s1 (configuration not stated),-1.0,x,x,x,x,x
Cc1ccnc(NC(=O)CCCOc2cc(=O)n(C)c3ccccc23)c1,-8.8,39.2*,-20.0,7.2,-0.3,-0.2
OCCC#Cc1c(-c2ccsc2)sc2ccccc12,-3.8,5.0,-8.9,7.3,55.9*,-0.8
O=C(O)c1cc2c(cn1)[nH]c1ccccc12,80.5*,5.3,x,1.8,-0.1,1.9
COc1ccc(OC)c(NC(=O)CSc2ccc(-c3ccccn3)nn2)c1,62.1,x,x,x,x,x
COC(=O)c1cn(Cc2cccc(C#N)c2)nc1S(=O)(=O)N1CCc2ccccc2C1,-2.0,x,x,x,x,x
O=C(CSc1nccn1-c1ccccc1)N1CCCc2ccccc21,71.7*,x,x,x,x,x
Cc1ccc(NC(=O)CC2CSc3nc(C(C)C)cc(=O)n32)cc1F (configuration not stated),-15.0,x,x,x,x,x
Cc1cc(O)c(C(c2cccc(F)c2)c2c(O)cc(C)n(CCO)c2=O)c(=O)n1CCO,-28.0,x,x,x,x,x
O=C(O)c1cccc2c1-c1ccc([N+](=O)[O-])cc1C2=O,-12.2,-44.9,-34.6,x,-2.1,i
O=C(NCc1ccco1)C(=O)Nc1cccc(N2CCCC2=O)c1,12.0,x,x,x,x,x
SMILES,PriA SSB inh,PrPC surface inh,PrP 5UTR inh,SARS 3CLpro inh,PfHsp40 yeast,BH1578 lux ind
CCCCC(CC)c1nnc(NC(=O)c2cccs2)s1 (configuration not stated),-5.2,2.5,-13.7,0.6,264.2*,-0.3
CNC(=S)N/N=C(\C)c1ccc(N2CCOCC2)cc1,x,-3.2,-31.9,-6.2,203.2*,-0.3
CC(C)(C)C(=O)NC(=S)Nc1ccc(Br)cc1,-5.0,x,x,x,x,x
CCCN1CCCc2cc(CCNS(=O)(=O)c3ccc(F)cc3C)ccc21,51.0*,x,x,x,x,x
COc1ccc2sc(N(Cc3ccccn3)C(=O)C3CCCCN3S(=O)(=O)c3cccs3)nc2c1 (configuration not stated),6.0,x,x,x,x,x
Cc1cccc(C(=O)NNC(=O)C23CC4CC(CC(C4)C2)C3)c1O,0.3,6.4,-8.8,3.4,0.5,-0.3
COc1ccc(SCC(=O)Nc2nc(-c3nc4ccccc4s3)cs2)cc1,-11.0,x,x,x,x,x
CC(C)c1ccc2nc(NC(=O)CCSc3ccccc3)sc2c1,-9.0,x,x,x,x,x
O=C1COc2ccccc2N1Cc1ccccc1Cl,-29.1,4.3,-14.6,0.8,49.8*,16.7*
O=C(CN1C(=O)COc2ccccc21)N1CCN(c2ccccc2F)CC1,-9.9,-0.4,-13.6,8.3,83.5*,-0.2
